Experimental data from PubChem BioAssay AID1159580 (chemical genetic matrix, 2015).
Values joined by “and” are separate entries in the source; they are usually repeats but may differ in a detail not shown here. Equal entries are not always repeated. The whole screen tested about 5,500 compounds, of which about 2,000 (36%) were called active. About 18% were inconclusive and are not listed. No stated cut-off is given here; in the data, active means normalized growth mostly below about 0.91 (no sharp cut-off); inconclusive means no clear call, values can overlap the other calls; inactive means mostly above about 0.92. This is one part of the list.

Experiment: chemical genetic growth profiling, strain panel (AID 1159580);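 further: tested at 20 µM; growth read once vehicle control cultures reached saturation at 30 °C; 1 = growth at the plate median or of vehicle wells; lower values mean less growth of the strain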
Conditions: growth OD

Measured: normalized growth

NNc1nncc2ccccc12
inactive: S. cerevisiae deletion strains, locus YJR066W, strain TOR1, active compounds read low 0.919 | S. cerevisiae deletion strains, locus YJR075W, strain HOC1, active compounds read low 0.996 | S. cerevisiae deletion strains, locus YKL009W, strain mrt4, active compounds read low 0.96 | S. cerevisiae deletion strains, locus YKL068W, active compounds read low 0.997 | S. cerevisiae deletion strains, locus YKL085W, strain MDH1 (second series), active compounds read low 0.989 | S. cerevisiae deletion strains, locus YKL085W, strain MDH1, active compounds read low 0.989 | S. cerevisiae deletion strains, locus YKL160W, strain elf1, active compounds read low 0.995 | S. cerevisiae deletion strains, locus YKL190W, strain CNB1, active compounds read low 1 | S. cerevisiae deletion strains, locus YKR001C, strain vps1, active compounds read low 1 | S. cerevisiae deletion strains, locus YKR026C, strain gcn3, active compounds read low 0.998 | S. cerevisiae deletion strains, locus YKR091W, strain srl3, active compounds read low 0.997 | S. cerevisiae deletion strains, locus YLL001W, strain dnm1, active compounds read low 0.979 | S. cerevisiae deletion strains, locus YLL026W, active compounds read low 1 | S. cerevisiae deletion strains, locus YLL041C, strain sdh2, active compounds read low 0.994 | S. cerevisiae deletion strains, locus YLR027C, strain aat2, active compounds read low 1 | S. cerevisiae deletion strains, locus YLR039C, strain RIC1, active compounds read low 0.989 | S. cerevisiae deletion strains, locus YLR058C, strain SHM2, active compounds read low 1.01 | S. cerevisiae deletion strains, locus YLR102C, strain apc9, active compounds read low 0.991 | S. cerevisiae deletion strains, locus YLR113W, strain HOG1, active compounds read low 1.06 | S. cerevisiae deletion strains, locus YLR221C, strain rsa3, active compounds read low 0.969 | S. cerevisiae deletion strains, locus YLR258W, strain gsy2, active compounds read low 0.991 | S. cerevisiae deletion strains, locus YLR262C, strain YPT6 (second series), active compounds read low 1 | S. cerevisiae deletion strains, locus YLR262C, strain YPT6, active compounds read low 1.07 | S. cerevisiae deletion strains, locus YLR268W, strain sec22, active compounds read low 0.954 | S. cerevisiae deletion strains, locus YLR320W, strain mms22, active compounds read low 0.991 | S. cerevisiae deletion strains, locus YLR330W, strain CHS5, active compounds read low 1.01 | S. cerevisiae deletion strains, locus YLR342W, strain FKS1 (second series), active compounds read low 0.934 | S. cerevisiae deletion strains, locus YLR342W, strain FKS1, active compounds read low 1.01 | S. cerevisiae deletion strains, locus YLR357W, strain rsc2, active compounds read low 0.981 | S. cerevisiae deletion strains, locus YLR370C, strain arc18, active compounds read low 0.977 | S. cerevisiae deletion strains, locus YLR371W, strain rom2, active compounds read low 0.989 | S. cerevisiae deletion strains, locus YLR384C, strain iki3, active compounds read low 0.985 | S. cerevisiae deletion strains, locus YLR418C, strain cdc73, active compounds read low 0.96 | S. cerevisiae deletion strains, locus YML016C, strain PPZ1, active compounds read low 0.995 | S. cerevisiae deletion strains, locus YML032C, strain rad52, active compounds read low 0.985 | S. cerevisiae deletion strains, locus YML120C, strain ndi1, active compounds read low 0.981 | S. cerevisiae deletion strains, locus YML124C, strain tub3, active compounds read low 0.996 | S. cerevisiae deletion strains, locus YMR058W, strain fet3, active compounds read low 0.996 | S. cerevisiae deletion strains, locus YMR078C, strain ctf18, active compounds read low 0.993 | S. cerevisiae deletion strains, locus YMR125W, strain sto1, active compounds read low 1.01 | S. cerevisiae deletion strains, locus YMR129W, active compounds read low 0.996 | S. cerevisiae deletion strains, locus YMR205C, strain PFK2, active compounds read low 0.998 | S. cerevisiae deletion strains, locus YMR223W, strain ubp8, active compounds read low 0.975 | S. cerevisiae deletion strains, locus YMR231W, strain pep5, active compounds read low 0.995 | S. cerevisiae deletion strains, locus YMR263W, strain SAP30, active compounds read low 1 | S. cerevisiae deletion strains, locus YMR307W, strain GAS1, active compounds read low 1.02 and 0.998 | S. cerevisiae deletion strains, locus YNL067W, strain RPL9B, active compounds read low 1.01 | S. cerevisiae deletion strains, locus YNL071W, strain lat1, active compounds read low 1.01 | S. cerevisiae deletion strains, locus YNL153C, strain GIM3, active compounds read low 0.986 and 0.997 | S. cerevisiae deletion strains, locus YNL175C, strain NOP13, active compounds read low 1.01 | S. cerevisiae deletion strains, locus YNL183C, strain NPR1, active compounds read low 0.945 | S. cerevisiae deletion strains, locus YNL197C, strain WHI3, active compounds read low 1.01 | S. cerevisiae deletion strains, locus YNL209W, strain ssb2, active compounds read low 0.99 | S. cerevisiae deletion strains, locus YNL224C, strain SQS1, active compounds read low 1.03 | S. cerevisiae deletion strains, locus YNL233W, strain BNI4, active compounds read low 0.997 | S. cerevisiae deletion strains, locus YNL248C, strain rpa49, active compounds read low 1.03 | S. cerevisiae deletion strains, locus YNL250W, strain rad50, active compounds read low 0.988 | S. cerevisiae deletion strains, locus YNL271C, strain bni1, active compounds read low 0.993 | S. cerevisiae deletion strains, locus YNL298W, strain CLA4, active compounds read low 0.986 | S. cerevisiae deletion strains, locus YNL307C, strain MCK1, active compounds read low 0.991 | S. cerevisiae deletion strains, locus YNL322C, strain KRE1 (second series), active compounds read low 0.98 | S. cerevisiae deletion strains, locus YNR049C, strain mso1, active compounds read low 0.999 | S. cerevisiae deletion strains, locus YNR052C, strain pop2, active compounds read low 0.985 | S. cerevisiae deletion strains, locus YOL012C, strain htz1 1.31 | S. cerevisiae deletion strains, locus YOL147C, strain pex11, active compounds read low 1 | S. cerevisiae deletion strains, locus YOR001W, strain rrp6, active compounds read low 0.995 | S. cerevisiae deletion strains, locus YOR061W, strain CKA2, active compounds read low 1.01 | S. cerevisiae deletion strains, locus YOR069W, strain VPS5, active compounds read low 1 | S. cerevisiae deletion strains, locus YOR070C, strain gyp1, active compounds read low 0.998 | S. cerevisiae deletion strains, locus YOR080W, strain dia2, active compounds read low 0.997 | S. cerevisiae deletion strains, locus YOR083W, strain WHI5 (second series), active compounds read low 1.03 | S. cerevisiae deletion strains, locus YOR083W, strain WHI5, active compounds read low 1.01 | S. cerevisiae deletion strains, locus YOR106W, strain vam3, active compounds read low 1 | S. cerevisiae deletion strains, locus YOR136W, strain idh2, active compounds read low 0.988 | S. cerevisiae deletion strains, locus YOR144C, strain elg1, active compounds read low 1 | S. cerevisiae deletion strains, locus YOR184W, strain ser1, active compounds read low 0.958 | S. cerevisiae deletion strains, locus YOR231W, strain MKK1, active compounds read low 1.02 | S. cerevisiae deletion strains, locus YOR265W, strain rbl2, active compounds read low 0.989 | S. cerevisiae deletion strains, locus YOR270C, strain vph1, active compounds read low 0.996 | S. cerevisiae deletion strains, locus YOR290C, strain snf2, active compounds read low 0.942 | S. cerevisiae deletion strains, locus YOR316C, strain cot1, active compounds read low 1 | S. cerevisiae deletion strains, locus YPL051W, strain arl3, active compounds read low 1 | S. cerevisiae deletion strains, locus YPL055C, strain LGE1, active compounds read low 1 | S. cerevisiae deletion strains, locus YPL078C, strain atp4, active compounds read low 0.991 | S. cerevisiae deletion strains, locus YPL106C, strain sse1, active compounds read low 0.941 | S. cerevisiae deletion strains, locus YPL240C, strain hsp82, active compounds read low 0.987 | S. cerevisiae deletion strains, locus YPL241C, strain CIN2, active compounds read low 0.998 | S. cerevisiae deletion strains, locus YPL256C, strain CLN2, active compounds read low 1.04 | S. cerevisiae deletion strains, locus YPR119W, strain clb2, active compounds read low 1 | S. cerevisiae deletion strains, locus YPR141C, strain kar3, active compounds read low 1.01 | S. cerevisiae deletion strains, locus YPR163C, strain tif3, active compounds read low 1.01 | S. cerevisiae deletion strains, locus YPR167C, strain met16, active compounds read low 0.995 | S. cerevisiae deletion strains, strain wtn01, active compounds read low 0.965 | S. cerevisiae strains, strain wild type, active compounds read low 1.01
